The list is not random: actives were taken first. Their share in the collection is about 3.6%.
GDH-TPI counter-1: GDH-TPI coupled enzyme inhibition counter-screen; GDH-TPI coupled enzyme counterscreen, NADH absorbance; inhibition, % at 4.8 µM; 1.2% of 360,000 active; AID 588335; in the data active means inhibition above about 30%
Mtb FBA inh: inhibitors of M. tuberculosis fructose-bisphosphate aldolase; P9WQA3; purified M. tuberculosis FBA, fluorescence read-out; inhibition, % at 1 µM; 2.3% of 360,000 active
Target sequence (P9WQA3 whole entry, looked up): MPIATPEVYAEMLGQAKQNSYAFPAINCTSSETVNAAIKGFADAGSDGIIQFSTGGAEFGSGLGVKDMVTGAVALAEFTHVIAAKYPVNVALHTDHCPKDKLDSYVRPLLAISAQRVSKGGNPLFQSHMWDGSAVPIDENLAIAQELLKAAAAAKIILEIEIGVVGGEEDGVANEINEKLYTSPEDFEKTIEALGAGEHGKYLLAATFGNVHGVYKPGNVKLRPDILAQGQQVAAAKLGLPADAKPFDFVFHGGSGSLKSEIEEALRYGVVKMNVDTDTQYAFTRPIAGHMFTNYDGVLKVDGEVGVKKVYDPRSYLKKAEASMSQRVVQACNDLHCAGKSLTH
Mtb hypoxia rep: Mtb hypoxia fluorescent reporter inhibition. M. tuberculosis hypoxia-regulated fluorescent reporter, fluorescence. fluorescence inhibition, % (test concentration not listed). 0.1% of 300,000 active. AID 1159583; in the data active means fluorescence inhibition mostly above about 23%, no sharp cut-off; inactive means mostly below about 17%
Mtb betalactam: beta-lactam sensitization of Mtb H37Rv. AID 434955. 0.27% of 330,000 active. M. tuberculosis H37Rv growth with meropenem, percent inhibition. inhibition, % at 25 µM; call rule not given here;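 further: growth measured after seven days incubation then overnight dye step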
VHR inh abs: DUSP3 (human) phosphatase inhibition. P51452. recombinant VHR phosphatase, pNPP absorbance. inhibition, % at 13.3 µM. 0.52% of 290,000 active; in the data active means inhibition above about 50%
Target sequence (P51452 whole entry, looked up): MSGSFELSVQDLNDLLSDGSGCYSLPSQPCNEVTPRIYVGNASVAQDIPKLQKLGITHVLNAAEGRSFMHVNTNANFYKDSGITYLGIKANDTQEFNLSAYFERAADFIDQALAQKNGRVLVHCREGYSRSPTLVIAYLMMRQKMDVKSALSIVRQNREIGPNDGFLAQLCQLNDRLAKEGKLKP
Mtb FBA confirm: Mtb FBA inhibition, confirmed. shares compounds with Mtb FBA inh. purified M. tuberculosis FBA, fluorescence read-out. inhibition, % at 1 µM. 78% of 5,600 active. AID 651616
GDH-TPI counter-2: GDH-TPI inhibition counter-screen for FBA inhibitors; AID 652141; shares compounds with Mtb FBA inh; inhibition, % at 1 µM; 81% of 5,600 active; GDH-TPI coupled enzyme counterscreen, fluorescence; in the data active means inhibition above about 10%
GDH-TPI DR: inhibits GDH-TPI coupling enzymes in dose response; 79% of 170 active; GDH-TPI coupled enzyme assay, fluorescence, artifact counterscreen; shares compounds with Mtb FBA inh; IC50, µM; call rule not given here
A number is an active result; – = inactive; · = not tested or not shown; + = active, no number. Unless noted, no stated cut-off is given here; in the data, active means inhibition above about 27%; inactive means the rest.

SMILES	GDH-TPI counter-1	Mtb FBA inh	Mtb hypoxia rep	Mtb betalactam	VHR inh abs	Mtb FBA confirm	GDH-TPI counter-2	others
CCOC(=O)Nc1cc2c(C)cc(=O)oc2cc1C	–	28	–	–	–	54	42
COc1ccc(NS(=O)(=O)c2ccc(S(=O)(=O)N3CCOCC3)cc2)cc1	–	45	–	–	–	149	102
CN(C)c1ccc(NC(=O)Nc2ccc3c(c2)c(=O)n(C)n3Cc2ccccc2)cc1	–	–	·	·	·	·	·
O=C1N=C(N2CCOCC2)S/C1=C\c1cccs1	–	–	·	–	–	·	·
CCC(=NNC(=O)OC)c1ccc(OC(F)F)cc1	·	·	–	·	·	·	·
Cc1ccccc1/C=C\c1nc2ccccc2c(=O)[nH]1	–	–	–	–	–	·	·
O=C(CC1SC(=O)N(Cc2ccccc2Cl)C1=O)Nc1nccs1 (stereo not given)	–	–	–	–	–	·	·
O=C(Nc1cccc2ccccc12)N1CCN(c2ccc(F)cc2)CC1	–	29.9	–	–	–	54.1	55.2
CN1CCN(C(=O)Nc2cccc3ccccc23)CC1	–	40.2	–	–	–	–	–
O=C(Nc1cccc2ccccc12)N1CCOCC1	–	45.2	–	–	–	122.4	87.7
CCOC(=O)CC(=O)CSc1nc2c(c(C)c1C#N)CCC2	–	30.8	·	–	–	82.3	47.2
Cc1ccc(C)c(NC(=O)CSc2nc3nc(-c4cccs4)cc(C(F)(F)F)c3c(=O)[nH]2)c1	–	44	–	–	–	86	82
Cc1ccc(C=NNC(=O)C[n+]2ccccc2)s1	·	·	–	·	·	·	·
COc1ccc(CCn2c(N)c(C(=O)NCc3ccco3)c3nc4ccccc4nc32)cc1OC	–	–	–	–	–	·	·
CSc1nc(-c2ccccc2)c(-c2ccccc2)[nH]1	–	50	–	–	–	–	–
O=C(Cc1ccccc1)Nc1ccc2c(c1)C(=O)N(CC1CCCO1)C2=O (stereo not given)	–	31	–	–	–	149	99
Clc1ccc(-c2cn3cc(Cl)ccc3n2)cc1	–	–	–	–	–	·	·
CCOc1cc(C=C2SC(=S)NC2=O)ccc1OC(=O)c1ccco1	·	·	–	·	·	·	·
COc1ccc(C=NNC(=O)c2cc(-c3cccnc3)nc3ccccc23)c(OC)c1	·	·	–	·	·	·	·
CC(C)CCNc1c(-c2cccs2)nc2ccccn12	–	46	–	–	–	38	21
Cc1nn(C)cc1/C=N/NC(=O)c1ccco1	–	–	·	–	–	·	·
Cc1cccc(N2CCN(S(=O)(=O)c3c(C)noc3/C=C/N(C)C)CC2)c1C	–	–	–	–	–	·	·
CCN(CC)S(=O)(=O)c1ccc(C(=O)NCC(=O)NN=Cc2ccccc2OC)cc1	·	·	–	·	·	·	·
O=C(Nc1nc(-c2ccccc2)cs1)c1ccc2c(c1)S(=O)(=O)c1ccccc1C2=O	–	84	–	–	–	+	158
CCCc1nc2sc(C(=O)OCC)c(N)c2c2c1COC(C)(C)C2	–	–	·	–	–	·	·
SMILES	GDH-TPI counter-1	Mtb FBA inh	Mtb hypoxia rep	Mtb betalactam	VHR inh abs	Mtb FBA confirm	GDH-TPI counter-2	others
CN(C)C=Nc1cc(=O)n(C)c(=O)n1Cc1ccccc1	·	·	–	·	·	·	·
Cc1c(NCc2cccnc2)cccc1C(=O)O	–	100.5	–	–	–	111.8	100.4
COc1ccc(OCC(=O)NN=C/C=C/c2ccccc2)cc1	·	·	–	·	·	·	·
COc1ccc(-c2cc(C(=O)N3CCCC(C(F)(F)F)C3)c3ccccc3n2)cc1 (stereo not given)	–	96	–	–	·	–	–
COc1ccccc1-c1cc(-c2ccc(O)cc2)nc(N)c1C#N	–	66	–	–	–	140	109
CCc1c(C2(O)CCCCC2)[nH]c2cnccc12	–	78	–	–	·	+	170
O=C(c1ccc(Cl)c(S(=O)(=O)N2CCc3ccccc32)c1)N1CCN(c2ccccc2O)CC1	–	–	–	–	·	·	·
Cc1cc(C=C(C#N)C#N)c(C)n1-c1ccccc1	–	–	·	–	–	·	·
COc1ccc(-c2nc3c(c(=O)[nH]c(=O)n3Cc3ccccc3)n2CCO)cc1	–	39	–	–	–	170	143
O=C(NN=CC1CC2CCC1C2)c1ccc2c(c1)OCO2 (stereo not given)	·	·	–	·	·	·	·
O=c1[nH]c2cc3c(cc2cc1CN(CCN1CCOCC1)C(=S)NCC1CCCO1)OCO3 (stereo not given)	–	34	–	–	–	124	125
COc1ccc2nc(SCC(=O)Nc3nonc3C)[nH]c2c1	–	–	–	–	–	·	·
COc1cc(C=NNc2ccccn2)ccc1O	·	·	–	·	·	·	·
CCCCn1nc2cc(C(=O)NCCCCc3ccccc3)ccc2c1OCC	–	–	–	–	–	·	·
CCC(C)Sc1cccc(-c2nc3ccc(Cl)cn3c2NCc2ccccc2)c1 (stereo not given)	–	–	–	–	·	·	·
NC(=O)NN=C1c2ccccc2-c2c(C(N)=O)cccc21	·	·	–	·	·	·	·
CS(=O)(=O)Nc1ccccc1C(=O)O	–	27.7	–	–	–	116.5	104.4
S=C(c1ccc(OCc2ccccc2)cc1)N1CCCC1	–	30	–	–	–	–	–	GDH-TPI DR=–
O=C(Cc1cnn(-c2ccccc2)c1)c1ccc(O)c(O)c1O	–	–	–	–	–	·	·
O=c1[nH]c2cc3c(cc2cc1C(c1nnnn1CC1CCCO1)N1CCCC1)OCO3 (stereo not given)	–	29.4	–	–	–	+	+
COc1ccc2cc(C(N)=O)c(=Nc3ccccc3)oc2c1	–	36	–	–	–	–	–	GDH-TPI DR=–
COc1ccc(-c2cc(C(F)F)n3ncc(C(=O)NCCCN4CCCC4=O)c3n2)cc1	–	31	–	–	–	+	169
O=C(N/C(=C\c1cccc([N+](=O)[O-])c1)C(=O)N1CCOCC1)c1ccco1	–	65	–	–	–	176	142
O=C(NCCCN1CCOCC1)c1cc(-c2ccco2)nc2ccccc12	–	89	–	–	·	115	75
COc1cc2c(c(OC)c1OC)-c1c(cc3c(c1OC)OCO3)CC(C)[C@@](C)(O)C2 (stereo not given in full)	·	·	–	·	·	·	·
